# Data taken from PubChem BioAssay (EPA / NIEHS).
# Active and inactive are the calls of the source. Rule for the calls: active = hit-call score of the fitted dose curve at least 0.9, where 1 is the maximum; inactive = score below 0.9.
# Target: Nuclear respiratory factor 1 (Homo sapiens) (UniProt Q16656)
# Assay: ATG_NRF1_CIS: Attagene CIS-FACTORIAL HepG2 Assay for human Nuclear Respiratory Factor 1 (NRF1) Orphan Gene (AID 2282987)
# Conditions: HepG2 NRF1 cis-element reporter, Attagene multiplex; actives raise or lower the signal
# Procedure: ATG_CIS is a cell-based, multiplexed-readout assay that uses HepG2, a human liver cell line, with measurements taken at 24 hours after chemical dosing in a 24-well plate.ATG_NRF1_CIS is one of 52 assay component(s) measured or calculated from the ATG_CIS assay. It is designed to make measurements of mRNA induction, a form of inducible reporter, as detected with fluorescence intensity signals by Reverse transcription polymerase chain reaction (RT-PCR) and Capillary electrophoresis technology.Data from the assay component ATG_NRF1_CIS was analyzed into 1 assay endpoint. This assay endpoint, ATG_NRF1_CIS, was analyzed with bidirectional fitting relative to DMSO as the negative control and baseline of activity. Using a type of inducible reporter, measures of mRNA for gain or loss-of-signal activity can be used to understand the reporter gene at the transcription factor-level as they relate to the gene NRF1. Furthermore, this assay endpoint can be referred to as a primary readout, because this assay has produced multiple assay endpoints where this one serves a reporter gene function. To generalize the intended target to other relatable targets, this assay endpoint is annotated to the dna binding intended target family, where the subfamily is nuclear respiratory factors.
# Human liver HepG2 cells are transiently transfected with multiple reporter transcription units (MRTUs) in 6-well plates using FuGene 6 reagent (Roche; 3 ml FuGene/1 mg DNA). The MRTU constructs are regulated by a cis-regulating element (promoter). […] A major difference between the CIS and TRANS system is that in CIS activities of endogenous TFs are measured, whereas the TRANS assay evaluates changes in activities of exogenous, chimeric NR-Gal4 proteins. […] At the end of 24 hour incubation, total RNA was isolated using TriZol reagent (Invitrogen). The isolated RNA is then reverse-transcribed using oligo(dT) primer and Mo-MLV reverse transcriptase (Invitrogen) with DNAse I (Ambion) treatment for 30 min. The one-tenth of the produced cDNA was amplified by PCR using Taq DNA polymerase (Invitrogen) and two reporter sequence-specific primers. The PCR products were fluorescently labeled by primer extension with 6-arboxyfluorescein (6-FAM) 5'-labeled reporter sequence-specific primer (2 min at 95 C, 20 s at 68 C and 10 min at 72 C) and these products were digested with 5U of HpaI (New England Biolabs) for 2h at 37 C. The fragments were purified using Qiaquick PCR columns (Qiagen), analyzed on an ABI 3130xL genetic analyzer (Applied Biosystems) with peak positions identified by using a set of X-rhodamine (ROX)-labeled MapMarker1000 molecular weight standards (BioVentures). The raw capillary electrophoresis data was processed using Attagraph software (Attagene).
# Sequence of Nuclear respiratory factor 1 (Homo sapiens) (Q16656 whole entry, looked up): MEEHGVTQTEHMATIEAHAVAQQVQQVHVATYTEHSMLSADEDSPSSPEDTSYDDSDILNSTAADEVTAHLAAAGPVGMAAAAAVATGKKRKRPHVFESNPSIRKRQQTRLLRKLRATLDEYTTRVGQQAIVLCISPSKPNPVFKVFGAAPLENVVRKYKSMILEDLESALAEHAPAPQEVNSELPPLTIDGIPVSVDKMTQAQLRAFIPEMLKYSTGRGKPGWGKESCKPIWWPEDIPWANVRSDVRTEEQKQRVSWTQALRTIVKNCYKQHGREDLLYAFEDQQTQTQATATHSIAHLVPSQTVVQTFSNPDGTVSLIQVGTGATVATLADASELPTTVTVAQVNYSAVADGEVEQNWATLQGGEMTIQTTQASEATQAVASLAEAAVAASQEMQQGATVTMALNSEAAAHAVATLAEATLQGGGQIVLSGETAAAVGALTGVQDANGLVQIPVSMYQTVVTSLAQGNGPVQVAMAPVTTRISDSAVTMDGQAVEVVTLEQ
SMILES,outcome,AC50
COc1ccccc1OC,inactive,
COc1cc(-c2ccc(N)c(OC)c2)ccc1N,inactive,
O=C1CCCN1,inactive,
C=C(C)C#N,inactive,
C[C@]12CC[C@H](O)CC1=CC[C@@H]1[C@@H]2CC[C@]2(C)C(=O)CC[C@@H]12,inactive,
COP(=O)(OC)OC,inactive,
CN(C)N=O,inactive,
O=C(O)C(Cl)(Cl)Cl,inactive,
COC(=O)c1sccc1S(=O)(=O)NC(=O)Nc1nc(C)nc(OC)n1,inactive,
[O-][Cl+2]([O-])O,inactive,
OCC(O)CCl (stereo not given),inactive,
CCC(=O)C(CC(C)N(C)C)(c1ccccc1)c1ccccc1 (stereo not given),inactive,
C[C@@H](Oc1ccc(Cl)cc1Cl)C(=O)O,inactive,
CCOC(=O)/C=C(C)/C=C/C[C@@H](C)CCCC(C)C,,65.2 µM (active)
O=[N+]([O-])c1ccc2c3c(cccc13)CC2,inactive,
CC(Br)C(=O)O (stereo not given),inactive,
Nc1ncc([N+](=O)[O-])s1,inactive,
CN(CCCC(=O)c1cccnc1)N=O,inactive,
COc1cccc(C=O)c1,inactive,
ClC1=C(Cl)[C@]2(Cl)[C@@H]3[C@@H](Cl)[C@@H](Cl)C[C@@H]3[C@@]1(Cl)C2(Cl)Cl,inactive,

SMILES,outcome,AC50
COP(=S)(OC)Oc1ccc(Sc2ccc(OP(=S)(OC)OC)cc2)cc1,inactive,
CN(C)P(=O)(N(C)C)N(C)C,inactive,
Oc1cccc2cccnc12,inactive,
CCSC(C)CC1CC(=O)C(C(CC)=NOC/C=C/Cl)=C(O)C1 (stereo not given),inactive,
ClCCBr,inactive,
N#CCc1ccc(Cl)cc1,inactive,
Fc1ccc(C2(Cn3cncn3)OC2c2ccccc2Cl)cc1 (stereo not given),inactive,
CCc1ccccc1N,inactive,
CCC(=O)c1ccccc1,inactive,
CC(=O)OC(c1ccccc1)C(Cl)(Cl)Cl (stereo not given),inactive,
COP(=S)(OC)Oc1cc(Cl)c(Cl)cc1Cl,inactive,
CCCCOCCOC(C)=O,inactive,
CC1(C)CCC(Cc2ccc(Cl)cc2)C1(O)Cn1cncn1 (stereo not given),inactive,
CCc1ccccc1C,inactive,
O=C/C=C/c1ccccc1,inactive,
c1cc[c]([Hg][c]2ccccc2)cc1,inactive,
Nc1ccc(-c2ccc(N)c(Cl)c2)cc1Cl,inactive,
COC(=O)Cc1ccccc1,inactive,
O=C1C(Cl)=C(Cl)C(=O)c2ccccc21,inactive,
N#CCCO,inactive,
